DAX1 inh-1 = blocks DAX1 repression of SF-1 activated StAR promoter | HEK293T StAR-luciferase reporter, SF-1/DAX-1 repression relief | inhibition, % at 6.8 µM | 1.1% of 370,000 active;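 active = inhibition above the mean over all tested compounds plus 3 SD, cut at about 3.6% in these data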;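 note: higher inhibition means more luminescence from relief of DAX-1 repression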
hgDAF-12 ag = activates the H. glycines DAF-12 receptor ligand-binding domain; HEK293 GAL4-hgDAF12 UAS-luciferase reporter, agonist luminescence; normalized to butyrate control; activation, % at 6.8 µM; 1.8% of 370,000 active;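 active = activation above a cutoff set at the mean of all screened compounds plus 3 SD, cut at about 10% in these data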
DAX1 inh-2 = inhibitors of human orphan nuclear receptor DAX1 (NR0B1); P51843; HEK293 Gal4-DAX1 luciferase reporter, luminescence; inhibition, % at 6.75 µM; 0.99% of 340,000 active; AID 504766;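 active = inhibition above the mean over all tested compounds plus 3 SD, cut at about 4.2% in these data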;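 note: inhibition shows as a rise in luminescence from relieved DAX1 repression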
AHR act = activates the human aryl hydrocarbon receptor. AID 2796. activation, % at 5 µM. AHR-responsive luciferase reporter cells, luminescence. P35869. 2.5% of 320,000 active; in the data active = activation above about 47%
hcDAF12 agonist = activators of H. contortus DAF-12 nuclear receptor; HEK293 hcDAF-12 lit1-tk-luc reporter, luminescence; 0% DMSO, 100% Δ7-dafachronic acid; activation, % at 6.8 µM; 1.4% of 370,000 active; AID 652067;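 active = activation above the mean of all tested compounds plus 3 SD, cut at about 5.5% in these data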
ssDAF12 agonist = activates DAF-12 receptor from parasite S. stercoralis. AID 652126. HEK293 ssDAF-12/GRIP1 lit1-tk-luc reporter, luminescence; % of 3 µM dafachronic acid response. 1% of 370,000 active. activation, % at 6.8 µM;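 active = activation above the mean over all tested compounds plus 3 SD, cut at about 0.9% in these data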
Numbers stand for hits; n = inactive; x = no result shown. Only some compounds are listed: those with a hit (about 5.7% of all), similar ones and a draw of the others.

SMILES	DAX1 inh-1	hgDAF-12 ag	DAX1 inh-2	AHR act	hcDAF12 agonist	ssDAF12 agonist
N/C(=N\N=C\c1ccc([N+](=O)[O-])cc1)c1nonc1N	n	10.7	n	n	n	n
Cc1ccc(-c2cc3nc(NCCc4ccncc4)n(C)c(=O)c3s2)cc1	4.0	n	x	x	n	n
Cc1cc(C)cc(OCC(=O)Nc2ccc3c(c2)C(=O)c2ccccc2C3=O)c1	n	n	n	n	n	n
CCCOc1ccccc1NC(=O)CC1Nc2ccccc2NC1=O (configuration not stated)	n	n	n	49	n	n
C=C(C)Cn1c(SCC)nc2ccccc2c1=O	n	n	n	n	n	n
O=C(NC1CC1)c1ccc(-n2cccc2)cc1	n	n	n	n	n	n
O=C(Nc1ccnn1C1CCN(Cc2ccccc2OC(F)F)CC1)c1cccnc1	n	n	n	n	n	n
O=C(C[n+]1ccc2ccccc2c1)c1ccccc1	n	n	4.8	n	n	n
CSc1nsc(/C=C/Nc2ccc(C)cc2)c1C#N	n	n	n	n	6.5	2.4
Cc1ccc(C(=O)NCC(=O)NCC(=O)OCC(=O)c2cccs2)cc1	n	n	n	n	n	n
Cc1oc(-c2ccc(C(F)(F)F)cc2)nc1CN(Cc1ccccn1)C[C@@H]1CCC(=O)N1	n	n	n	75	n	n
c1ccc(Cc2nnc3n2CCCCC3)cc1	n	n	n	n	n	n
COc1ccccc1/C=C/C(=O)Nc1cccc(S(=O)(=O)N2CCOCC2)c1	n	n	n	n	n	n
O=C(CSc1nnc(CNC(=O)c2cccs2)o1)Nc1ccc(F)cc1F	n	n	n	n	n	n
CCc1cccc(CC)c1NC(=S)N1CCn2cccc2C1c1cccnc1 (configuration not stated)	n	n	n	n	n	n
CC(=O)c1ccc(NC(=O)C2CCCC2)cc1	n	n	6.0	x	n	n
Cc1ccc(/C=C/C(=O)Nc2ccncc2)o1	n	n	n	n	n	n
N#CC1(NC(=O)CN2CCN(S(=O)(=O)c3ccccc3F)CC2)CCCC1	n	n	n	n	n	n
Cc1ccc(NC(=O)C/C(N)=N/OC(=O)Nc2ccc(C)c(Cl)c2)cc1	n	n	n	n	n	n
CC1(C)CC(=O)C(c2c[nH]c3ccccc23)C(=O)C1	n	n	n	n	n	n
COC(=O)C1CCN(C(=O)COC(=O)c2cc(-c3cccs3)nn2-c2ccccc2)CC1	n	n	4.6	n	n	n
COc1ccccc1NS(=O)(=O)c1cccc(-n2c(O)c(C=Nc3ccccc3C(=O)O)c3ccccc3c2=O)c1	n	n	n	n	n	n
Cc1cc(C)c(NC(=O)C2CCCN2C)c(C)c1 (configuration not stated)	n	n	8.0	n	n	n
Cc1cccc(-c2cc3nc(C)cc(NCCCn4ccnc4)n3n2)c1	n	n	n	48	n	n
CCOc1ccccc1NC(=O)NCCc1c[nH]c2ccccc12	n	n	n	64	n	n
SMILES	DAX1 inh-1	hgDAF-12 ag	DAX1 inh-2	AHR act	hcDAF12 agonist	ssDAF12 agonist
COC(=O)c1ccc(CN2CCCC(CO)(Cc3ccc(F)cc3F)C2)cc1 (configuration not stated)	n	n	n	n	n	1.0
Cc1cc(/C=C2\SC(=S)NC2=O)c(C)n1-c1cccc(O)c1	n	n	5.3	n	n	n
CCOC(=O)/C(=C\c1c[nH]c2ccccc12)NC(C)=O	n	n	n	n	n	1.4
COc1ccc(/C=C2\SC(=Nc3ccccc3OC)NC2=O)cc1	n	n	4.3	n	n	n
COc1cccc(N2CCN(c3ccc(N4C(=O)CCC4=O)cc3[N+](=O)[O-])CC2)c1	n	n	6.6	n	n	n
O=C(Oc1cc2oc(=O)c3c(c2cc1Cl)CCCC3)c1ccco1	n	n	4.7	n	n	n
CCOc1ccccc1NC(=O)Nc1ccc2c(c1)CCC2	3.6	n	n	78	n	n
Cc1ccc2ncccc2c1	n	n	n	n	n	n
CCSc1nnc(NC(NC(C)=O)(C(F)(F)F)C(F)(F)F)s1	n	n	n	n	n	n
CCc1nc2ccccc2c2nc3ccccc3n12	n	n	n	51.4	n	n
